Rows were chosen to be rich in hits. Some 2.3% of all compounds tested hit in one or more screens of this group.
PP5 inh = PP5 (human) phosphatase inhibition; purified PP5c, OMFP substrate fluorescence; inhibition, % at 6.7 µM; 320,000 tested, 0.18% active;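 active = inhibition above the campaign's mean inhibition across all tested compounds plus 3 SD, cut at about 9.5% in these data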
MsrA act = bovine methionine sulfoxide reductase A activation | activation, % at 10.6 µM | 360,000 tested, 0.3% active | purified bovine MsrA, absorbance read-out; in the data active = activation above about 7.5%
ZTA counter = blocks Epstein-Barr virus ZTA, an EBNA-1 counter-screen; P03206; ZTA-DNA binding, fluorescence polarization; inhibition, % at 11 µM; 320,000 tested, 0.15% active; AID 2234; in the data active = inhibition above about 33%
Target sequence (P03206 whole entry, looked up): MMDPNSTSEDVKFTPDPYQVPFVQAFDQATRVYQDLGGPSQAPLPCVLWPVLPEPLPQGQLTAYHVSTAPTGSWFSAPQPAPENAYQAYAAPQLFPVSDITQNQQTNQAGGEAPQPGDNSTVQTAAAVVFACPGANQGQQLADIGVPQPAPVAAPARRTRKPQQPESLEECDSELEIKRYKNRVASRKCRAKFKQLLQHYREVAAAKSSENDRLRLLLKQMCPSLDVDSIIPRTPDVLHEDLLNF
PP1 inh = counter-screen for PP5 inhibitors: inhibitors of human PP1-alpha; 320,000 tested, 0.9% active; purified PP1alpha, OMFP fluorescence; inhibition, % at 6.7 µM; P62136;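 active = inhibition above the mean inhibition of all tested compounds plus 3 SD, computed separately for each screening campaign, cut at about 15% in these data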
Target sequence (P62136 whole entry, looked up): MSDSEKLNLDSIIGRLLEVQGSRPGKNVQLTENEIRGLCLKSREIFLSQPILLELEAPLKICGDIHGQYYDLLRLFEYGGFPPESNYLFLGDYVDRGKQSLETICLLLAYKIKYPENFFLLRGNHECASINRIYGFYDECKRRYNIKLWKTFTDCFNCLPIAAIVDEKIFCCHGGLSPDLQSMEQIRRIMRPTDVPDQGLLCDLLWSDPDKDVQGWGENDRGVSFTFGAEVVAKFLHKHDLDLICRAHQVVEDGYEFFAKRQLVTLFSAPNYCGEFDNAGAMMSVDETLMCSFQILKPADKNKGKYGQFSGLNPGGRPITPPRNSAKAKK
EBNA-1 inhibitor = blocks EBNA-1 binding to DNA. EBNA-1 DNA binding, fluorescence polarization. inhibition, % at 14.8 µM. 300,000 tested, 0.34% active; in the data active = inhibition above about 28%
MsrA inh = inhibitors of bovine MsrA; AID 651718; inhibition, % at 15.5 µM; purified bovine MsrA, absorbance read-out; 360,000 tested, 0.75% active
MsrA inh confirm = confirmation of bovine MsrA inhibitors | inhibition, % at 15.5 µM | 2,300 tested, 41% active | shares compounds with MsrA inh | purified bovine MsrA, absorbance read-out;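 note: coupled to thioredoxin reductase with NADPH and selenocystamine and DMSO as substrate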
Of the large screens only hits and unclear results are named; the others gave an inactive call (follow-up assays come after a bar, where shown); ! = not active in a repeat. Cut-off read from the data, not from the text of the source, unless noted: active = inhibition above about 4.5%; inactive = the rest.

CC1(C(=O)Nc2ccc3[nH]ncc3c2)CCN1C(=O)Cc1ccc(-c2ccccc2)cc1 (configuration not stated)	none (no result: PP5 inh, ZTA counter, PP1 inh, EBNA-1 inhibitor)
COc1ccccc1C(=O)NN=C1CCN(Cc2ccccc2)CC1	none
O=C(CCn1cnc(-c2ccccc2)c1-c1ccccc1)N/N=C/c1ccccc1O	none
O=C(CCc1nnc2ccc(NCc3ccco3)nn12)Nc1ccccc1F	none
O=C(N/N=C\c1ccc(O)c([N+](=O)[O-])c1)c1ccccc1-n1cccc1	MsrA inh 6.6 | MsrA inh confirm inactive
O=C(/C=C(\Nc1ccc(Br)c(F)c1)c1ccccc1)c1ccccc1	none (no result: PP5 inh, MsrA act, ZTA counter, PP1 inh, EBNA-1 inhibitor)
O=C(CN1C(=O)CCC1=O)Nc1nc(-c2nc3ccccc3s2)cs1	none
CC(C)Oc1ccc(/C=N/NC(N)=S)cc1	MsrA inh 4.8 | MsrA inh confirm inactive
CCOc1ccccc1N1CCN(C(=O)Nc2ccc(Cl)c(Cl)c2)CC1	none (no result: MsrA act, MsrA inh)
COc1cc(NCCCCCCCN)c2ncccc2c1	none (no result: MsrA inh)
CCOc1ccc(CCNC(=O)C2=C(C)C(=O)OC23CCCCC3)cc1OCC	none
COc1ccc(/C=C(\C#N)C(=O)OCC(=O)Nc2c(C)cccc2C)cc1	none
CCOC(=O)/C(C#N)=C/c1cn(CCC(=O)O)nc1-c1ccc(OC)cc1	MsrA inh 5.0 | MsrA inh confirm inactive
CCOc1cccc(C(=O)NC2=NCCS2)c1	none (no result: PP5 inh, ZTA counter, PP1 inh, EBNA-1 inhibitor)
CC(C)NC(=O)c1nc2c(nnn2Cc2cccc(Cl)c2)c(=O)[nH]1	none
Cc1ccc(S(=O)(=O)/N=C/c2ccc(N(C)C)cc2)cc1	MsrA inh 6.7 | MsrA inh confirm inactive
CCOc1cc(/C=C2/NC(=O)NC2=O)cc([N+](=O)[O-])c1O	MsrA inh 5.6 | MsrA inh confirm inactive
C/C(=N\NC(=O)c1ccc(NS(=O)(=O)c2cccs2)cc1)c1ccccc1	none
CCc1ccc(-n2c(O)cnc2Nc2nc(C)cc(C)n2)cc1	MsrA inh 9.5 | MsrA inh confirm 7.0
COCC(C)NC(=O)CCSc1nc(-c2ccc(OC)cc2)cc(C(F)(F)F)n1 (configuration not stated)	MsrA inh 5.0 | MsrA inh confirm inactive
CC1(C)Cc2c(sc(NC(=O)c3ccco3)c2C(=O)O)CO1	MsrA inh 4.7 | MsrA inh confirm inactive
COc1ccc(-n2c(O)cnc2Nc2nc(C)cc(C)n2)cc1OC	MsrA inh 15 | MsrA inh confirm 6.5
Cc1cc(C(=O)N/N=C/c2cccc([N+](=O)[O-])c2O)n[nH]1	none
CC(C)CN1C(=O)C(=O)N(CC(=O)c2ccc3c(c2)CCCC3)C1=O	none (no result: EBNA-1 inhibitor)
O=C(Nc1nnc(/C=C/c2ccccc2)s1)c1ccco1	MsrA inh 5.8 | MsrA inh confirm inactive
COc1ccc(-c2cc(C(F)(F)F)nc(SCCC(=O)N3CCN(C)CC3)n2)cc1	none (no result: PP5 inh, ZTA counter, PP1 inh, EBNA-1 inhibitor)
COc1ccc(CC(=O)Nc2cccnc2)cc1	none
COc1cc(C(=O)N/N=C/c2sc(N3CCOCC3)nc2-c2ccccc2)cc(OC)c1OC	MsrA inh 6.6 | MsrA inh confirm inactive
Cn1c(N)c(C(=O)COC(=O)c2ccccc2C(=O)c2ccccc2)c(=O)n(C)c1=O	none (no result: EBNA-1 inhibitor)
O=S(=O)(Nc1ccc2cn[nH]c2c1)c1cc(Br)ccc1Br	MsrA inh 6.2 (no result: PP5 inh, ZTA counter, PP1 inh, EBNA-1 inhibitor) | MsrA inh confirm inactive
Oc1cccc(-c2sc3ccccc3c2-c2ccc(OCCN3CCCCC3)cc2)c1	none (no result: PP5 inh, ZTA counter, PP1 inh, EBNA-1 inhibitor)
Cc1cccc(N2C(=O)C3CCCN3C2=S)c1 (configuration not stated)	none
CC(C)NC(=S)N/N=C/c1ccc(N2CCOCC2)cc1	MsrA inh 7.0 | MsrA inh confirm 5.4
Cc1ccc(-n2ccc(=O)c(C(=O)Nc3ccc(S(=O)(=O)Nc4onc(C)c4C)cc3)n2)cc1	MsrA inh 4.8 | MsrA inh confirm inactive
Cn1nc(C(C)(C)C)cc1C(=O)N1CCC(C)(C(=O)NS(=O)(=O)C2CC2)C1 (configuration not stated)	none (no result: PP5 inh, ZTA counter, PP1 inh, EBNA-1 inhibitor, MsrA inh)
CCOc1ccc(/C=N/NC(=O)c2cc(-c3ccco3)nc3ccccc23)cc1	none
Cc1cc(NS(=O)(=O)c2ccc(NC(=O)/C=C/c3ccco3)cc2)nc(C)n1	MsrA inh 6.7 | MsrA inh confirm 4.8
CCN1C(=O)/C(=C\N(C(C)=O)c2ccccc2)OC1=S	MsrA inh 6.7 | MsrA inh confirm 5.0
CCCn1c(SCC(=O)Nc2ccc(S(=O)(=O)N(C)C)cc2)n[nH]c1=O	none
COC(=O)c1ccc(/C=N/NC(=S)NC(C)C)cc1	none
O=C(COc1ccccc1[N+](=O)[O-])N(Cc1ccccc1)c1ccccn1	MsrA inh 7.3 | MsrA inh confirm inactive
CCC(C)Sc1ccc(-c2nc3ccc(C)cn3c2NCc2ccccc2)cc1OC (configuration not stated)	none (no result: MsrA inh)
CS(=O)(=O)N1CCC(C(=O)Nc2cc(Cl)cc(Cl)c2)CC1	none
Cc1c(N=C/C=C2/N(C)c3ccccc3C2(C)C)c(=O)n(-c2ccccc2)n1C	MsrA inh 5.7! | MsrA inh confirm inactive
C/C(=N\NC(=O)c1ccc(NS(=O)(=O)c2cccs2)cc1)c1ccc(O)cc1O	MsrA inh 5.5 | MsrA inh confirm 4.7
CCOC(=O)N1CCC(N2Cc3cccc(C(=O)Nc4ccc(N(CC)CC)cc4C)c3C2=O)CC1	none
O=C(O)c1cc(N/N=C/c2ccc(N3CCOCC3)cc2)ccc1Cl	MsrA inh 4.8 | MsrA inh confirm 5.8
CCOc1ccccc1Nc1cc2n(c(=O)n1)CCc1cc(OC)c(OC)cc1-2	MsrA inh 6.9 | MsrA inh confirm inactive
CCN(CC)S(=O)(=O)c1cccc(-c2n[nH]c(=S)n2/N=C/c2ccc(OC)cc2)c1	MsrA inh 7.7 | MsrA inh confirm inactive
COc1cccc(CNC(=O)CCSCc2ccccc2F)c1	none
COc1ccc(N2CCN(C3CCCN(C(=O)c4cccc(C)n4)C3)CC2)cc1 (configuration not stated)	none
O=C(O)c1cccc(N/N=C/c2sc(N3CCOCC3)nc2-c2ccccc2)c1	MsrA inh 19 | MsrA inh confirm 17
COCCNC(=S)N/N=C/c1ccc(N2CCOCC2)cc1	MsrA inh 8.1 | MsrA inh confirm 5.9
CCS(=O)(=O)N1Cc2cc(C(=O)NCCOC)nc(-c3cccc(-c4ccncc4)c3)c2[C@H]1CCO	none (no result: PP5 inh, ZTA counter, PP1 inh, EBNA-1 inhibitor)
CN1CCC(OC(=O)COc2ccc(C(C)(C)C)cc2)CC1	none
CCOC(=O)C1=Nc2ccccc2C1=[N+]=[N-]	MsrA inh 5.7 | MsrA inh confirm inactive
CCc1noc(C)c1C(=O)Nc1nc2c(C)cccc2s1	none
CC(C)Oc1ccc(/C=N/NC(=O)C(CSCc2ccccc2)NC(=O)c2ccc([N+](=O)[O-])cc2)cc1 (configuration not stated)	none (no result: MsrA inh)
O=C(N/N=C/c1sc(N2CCOCC2)nc1-c1ccccc1)c1ccccc1O	MsrA inh 6.5 | MsrA inh confirm 5.1
